Measurements: PubChem BioAssay AID372 (MTDP, 2006)
In all, about 100,000 compounds went through this assay and about 770 (0.77%) were called active. This is one part of a sample in which actives are shown more often than they occur. Values without a mark were called inactive. Rule as the data show it: active = inhibition above about 50%; inactive = the rest.

The molecules below were run against Gag-Pol polyprotein (Human immunodeficiency virus type 1 group M subtype B (isolate HXB2)) (UniProt P04585) (assay: RNase H inhibition, HIV 1 Gag Pol polyprotein, FRET biochemical assay, screening (AID 372)). Details: HIV-1 RT RNase H, FRET RNA/DNA substrate fluorescence; at 10 µM; hits give high values.

Question: With COC(=O)c1ccc(COc2ccc3c(c2)oc(=O)c2ccccc23)cc1 as the molecule, how does the inhibition read?
Answer: 48%

Question: Which inhibition does the source give for COc1cc(CN2CCN(C3CCCC(C)C3)CC2)cc(OC)c1OC (stereo not given) here?
Answer: 7%

Question: For CCOC(=O)C1=C(C)N=c2s/c(=C\c3ccc(OCc4cccc5ccccc45)c(OC)c3)c(=O)n2C1c1ccc(OC)cc1 (stereo not given), which inhibition is on record?
Answer: 14%

Question: For Brc1ccc(-c2nnnn2-c2ccccc2)cc1, which inhibition is on record?
Answer: 12%

Question: For Cc1ccc(-c2ccccc2)n1-c1ccccc1C(=O)O, which inhibition is on record?
Answer: 12%

Question: How did the inhibition turn out when CCc1ccccc1NC(=O)c1ccc(CN2CCc3ccccc3C2)cc1 was run?
Answer: 7%

Question: CN1C(=O)S/C(=C/c2ccc(OCc3ccccc3C#N)c(Br)c2)C1=O was tested. Which inhibition did it give?
Answer: 39%

Question: How did the inhibition turn out when COc1ccccc1N1CCN(C(=O)Cc2ccc(Cl)cc2)CC1 was run?
Answer: 5%

Question: CCOC(=O)C1=C(C)N=c2s/c(=C\c3ccccc3O)c(=O)n2C1c1ccc(Cl)cc1 (stereo not given) was tested. Which inhibition did it give?
Answer: 21%

Question: Which inhibition does the source give for O=C(COc1ccc(Cl)cc1)Nc1ccc2oc(-c3ccc(Cl)cc3)nc2c1 here?
Answer: 54% (active)

Question: For Brc1ccc(-c2nc(-c3ccccc3)c(-c3ccc(Br)cc3)[nH]2)cc1, which inhibition is on record?
Answer: 17%

Question: For CC1=NN(c2ccc(S(N)(=O)=O)cc2)C(=O)/C1=C\c1ccc(-c2ccc(Cl)cc2)o1, which inhibition is on record?
Answer: 43%

Question: For O=C(/C=C/c1ccc(-c2ccc(Cl)cc2Cl)o1)c1ccc(F)cc1, which inhibition is on record?
Answer: 27%

Question: Which inhibition does the source give for CC(=O)Nc1ccc(C(=O)Nc2ccc(Cl)cc2Cl)cc1 here?
Answer: 0%

Question: CCCCNCCCCCCOc1ccc(Cl)cc1Cl was tested. Which inhibition did it give?
Answer: 10%

Question: How did the inhibition turn out when CC(=O)N1N=C(c2ccc(N(C)C)cc2)CC1c1ccccc1 (stereo not given) was run?
Answer: 11%

Question: How did the inhibition turn out when Cc1ccc(-n2nc3cc(C)c(NC(=O)c4cccc([N+](=O)[O-])c4C)cc3n2)cc1 was run?
Answer: 51% (active)

Question: How did the inhibition turn out when CCOc1ccc(N(CC(=O)NCCSCc2ccc(Cl)cc2)S(C)(=O)=O)cc1 was run?
Answer: 22%

Question: Which inhibition does the source give for Cc1ccc(-n2c(C)cc(/C=N/NC(N)=S)c2C)cc1 here?
Answer: 15%

Question: With CCOC(=O)C(=Cc1cc(OC)c(O)c([N+](=O)[O-])c1)C(=O)OCC as the molecule, how does the inhibition read?
Answer: 5%

Question: With COc1ccc(N=C(C)c2cc(Cl)ccc2O)cc1 as the molecule, how does the inhibition read?
Answer: 31%

Question: Which inhibition does the source give for Cc1cc(C)cc(N(CC(=O)NCCSCc2ccc(Cl)cc2)S(C)(=O)=O)c1 here?
Answer: 57% (active)

Question: Which inhibition does the source give for COc1ccc(CCN(C)C2CC(=O)N(c3ccc(F)cc3)C2=O)cc1OC (stereo not given) here?
Answer: 0%

Question: How did the inhibition turn out when COc1ccccc1C(=O)NC(=S)Nc1cc([N+](=O)[O-])ccc1Cl was run?
Answer: 6%

Question: Cc1cc(C=C2C(=O)NC(=S)NC2=O)c(C)n1-c1ccc(Cl)c(Cl)c1 was tested. Which inhibition did it give?
Answer: 55% (active)

Question: For COCCOC(=O)c1ccc(NC(=O)C(C)Oc2ccc(Cl)cc2C)cc1 (stereo not given), which inhibition is on record?
Answer: 11%

Question: With O=C(Cn1cc(/C=C2/C(=O)NC(=O)N(c3cccc(Cl)c3)C2=O)c2ccccc21)Nc1ccccc1 as the molecule, how does the inhibition read?
Answer: 32%

Question: For NNC(=O)c1cc(C(=O)O)nc2ccc(Br)cc12, which inhibition is on record?
Answer: 6%

Question: How did the inhibition turn out when O=C(Nc1cnc2ccccc2c1)C1COc2ccccc2O1 (stereo not given) was run?
Answer: 3%

Question: How did the inhibition turn out when C#CCOc1ccc(C=C2C(=O)N(C)C(=S)N(C)C2=O)cc1Br was run?
Answer: 21%

Question: For COc1ccc(CC(=O)N/N=C/c2ccc(-c3cc(Cl)ccc3C)o2)cc1, which inhibition is on record?
Answer: 74% (active)

Question: How did the inhibition turn out when O=C(Nc1nnc(Cc2ccc(Cl)cc2)s1)Nc1ccc(Cl)cc1Cl was run?
Answer: 37%

Question: COc1cc(OC)cc(C(=O)Nc2ccc(N3CCN(C(=O)c4ccccc4)CC3)cc2)c1 was tested. Which inhibition did it give?
Answer: 31%

Question: For COc1cc2ccccc2cc1C(=O)Nc1ccc(Br)cc1F, which inhibition is on record?
Answer: 18%

Question: How did the inhibition turn out when O=C(Nc1ccc2oc(-c3cccc(I)c3)nc2c1)c1ccc2c(c1)OCCO2 was run?
Answer: 56% (active)

Question: How did the inhibition turn out when CCCOC(=O)c1c(NC(=O)Cc2ccc(OC)cc2)sc2c1CCCC2 was run?
Answer: 40%

Question: Which inhibition does the source give for COc1cc(/C=C2/C(=O)NN(c3ccc(C)c(C)c3)C2=O)ccc1O here?
Answer: 25%

Question: Which inhibition does the source give for O=C(N/N=C/c1ccc(Cl)c([N+](=O)[O-])c1)c1cc(O)cc(O)c1 here?
Answer: 3%

Question: How did the inhibition turn out when COC(=O)C1=C(C)N=c2s/c(=C\c3ccccc3F)c(=O)n2C1c1ccc(OC)cc1 (stereo not given) was run?
Answer: 11%

Question: For COc1ccc(-c2noc(-c3cccc(I)c3)n2)cc1, which inhibition is on record?
Answer: 22%

Question: Which inhibition does the source give for O=C(Nc1ccc(F)cc1)Nc1nnc(CSCc2ccccc2Cl)s1 here?
Answer: 23%

Question: With COc1cc([N+](=O)[O-])ccc1NC(=O)c1cccc2ccccc12 as the molecule, how does the inhibition read?
Answer: 26%

Question: COc1cc(C2CC(=O)NC(SCc3ccccc3)=C2C#N)ccc1O (stereo not given) was tested. Which inhibition did it give?
Answer: 6%

Question: For CC(c1ccccc1)N1C(=O)/C(=C/c2cccc([N+](=O)[O-])c2)SC1=S (stereo not given), which inhibition is on record?
Answer: 11%

Question: How did the inhibition turn out when COc1cc(OC)cc(C(=O)Nc2ccc3oc(-c4ccc(Br)cc4)nc3c2)c1 was run?
Answer: 27%

Question: Cc1ccc(N2C(=O)c3cccnc3C2=O)cc1C was tested. Which inhibition did it give?
Answer: 50% (active)

Question: Which inhibition does the source give for C=CCNC(=S)Nc1ccc2nc3c4ccccc4c4ccccc4c3nc2c1 here?
Answer: 24%

Question: For CCOC(=O)C1=C(c2ccccc2)S/C(=C2/C(=S)C(C)(C)Nc3ccc(C(c4ccccc4)(c4ccccc4)c4ccccc4)cc32)S1, which inhibition is on record?
Answer: 27%

Question: Which inhibition does the source give for COc1cc(C(=S)N2CCOCC2)cc(I)c1O here?
Answer: 45%

Question: How did the inhibition turn out when COc1ccc(N2C(=O)/C(=C/c3ccc(O)c(OC)c3)SC2=S)cc1 was run?
Answer: 26%

Question: Which inhibition does the source give for COc1ccc(OC)c(C2NC(=S)NC(C)=C2C(=O)OCCc2ccccc2)c1 (stereo not given) here?
Answer: 21%

Question: CN(C)c1ccc(C(=O)N2CCN(c3ccc(F)cc3)CC2)cc1 was tested. Which inhibition did it give?
Answer: 13%

Question: How did the inhibition turn out when Cc1nnc(NC(=O)Cc2ccc(Br)cc2)s1 was run?
Answer: 3%

Question: With Cc1ccc(-c2nc3cc(NC(=O)c4sc5ccccc5c4Cl)ccc3o2)cc1 as the molecule, how does the inhibition read?
Answer: 20%

Question: How did the inhibition turn out when O=C(c1cccc(F)c1)N1CCN(C(=O)c2cccs2)CC1 was run?
Answer: 7%

Question: How did the inhibition turn out when Cc1ccc(C)n1-c1cc(C(=O)O)cc(C(=O)O)c1 was run?
Answer: 2%

Question: With O=C1NC(=Nc2cccc(Cl)c2Cl)S/C1=C\c1ccc(O)cc1 as the molecule, how does the inhibition read?
Answer: 12%

Question: COc1ccccc1/C=C1\SC(NC(C)=O)=NC1=O was tested. Which inhibition did it give?
Answer: 17%

Question: How did the inhibition turn out when CC(=O)COc1ccc2c(c1)oc(=O)c1ccccc12 was run?
Answer: 7%

Question: How did the inhibition turn out when O=c1nc(/C=C/c2ccc(-c3ccc(F)c(Cl)c3)o2)cc(C(F)(F)F)[nH]1 was run?
Answer: 48%

Question: How did the inhibition turn out when COc1ccc(C(=O)NC(NC(=S)Nc2sc3c(c2C(N)=O)CCCC3)C(Cl)(Cl)Cl)cc1 (stereo not given) was run?
Answer: 11%

Question: Which inhibition does the source give for COc1cccc(COc2cc3oc(=O)c4c(c3cc2Cl)CCCC4)c1 here?
Answer: 12%

Question: Which inhibition does the source give for CN1C(=O)C(=Cc2ccco2)C(=O)N(C)C1=S here?
Answer: 61% (active)

Question: With N#Cc1c(-c2ccc(Br)cc2)cc(-c2ccc3c(c2)OCO3)c(C#N)c1N as the molecule, how does the inhibition read?
Answer: 48%

Question: For C=CCn1cc(/C=c2\sc3n(c2=O)C(c2ccc(OC)cc2)C(C(=O)OCC)=C(C)N=3)c2ccccc21 (stereo not given), which inhibition is on record?
Answer: 15%

Question: Which inhibition does the source give for COc1cc(S(=O)(=O)Oc2ccc(OCc3ccccc3)cc2)ccc1Cl here?
Answer: 5%

Question: With COc1ccc(-c2csc(/C(C#N)=C\Nc3cc(OC)c(Cl)cc3OC)n2)cc1 as the molecule, how does the inhibition read?
Answer: 52% (active)

Question: Cc1cc(Br)cc(C)c1NC(=O)c1cccnc1 was tested. Which inhibition did it give?
Answer: 2%

Question: With N#Cc1c(N2CCCCC2)ncc2cc3ccccc3nc12 as the molecule, how does the inhibition read?
Answer: 0%

Question: How did the inhibition turn out when COc1ccc(/C=C(\C#N)c2ccc(Cl)cc2)cc1OC was run?
Answer: 20%

Question: For O=C(Nc1cccnc1)c1cccc(Cl)c1Cl, which inhibition is on record?
Answer: 5%

Question: CCc1ccc(C2=NN(c3ccccc3)C(c3cn(-c4ccccc4)nc3-c3cccnc3)C2)cc1 (stereo not given) was tested. Which inhibition did it give?
Answer: 20%

Question: With CCc1ncc(C(O)c2ccccc2OC)n1C (stereo not given) as the molecule, how does the inhibition read?
Answer: 5%

Question: With COc1ccc(-c2nc3ccccc3o2)cc1NC(=S)NC(=O)c1ccccc1C as the molecule, how does the inhibition read?
Answer: 53% (active)

Question: For O=C(COc1ccc(Br)cc1Cl)Nc1ccc2c(c1)OCO2, which inhibition is on record?
Answer: 18%

Question: With CCOC(=O)C1=C(C)N=c2s/c(=C\c3ccc(-c4ccc(C)c([N+](=O)[O-])c4)o3)c(=O)n2C1c1ccc(OC)c(OC)c1 (stereo not given) as the molecule, how does the inhibition read?
Answer: 18%

Question: For O=C(/C=C/c1ccccc1)Nc1nc2ccc(Br)cc2s1, which inhibition is on record?
Answer: 48%

Question: How did the inhibition turn out when CC(CCC(=O)Nc1nc2ccccc2s1)CC(=O)Nc1nc2ccccc2s1 (stereo not given) was run?
Answer: 15%

Question: With COc1ccc(-c2c(C#N)c(N)nc(SCC(=O)OCc3ccccc3)c2C#N)cc1 as the molecule, how does the inhibition read?
Answer: 15%

Question: For Cc1ccccc1N1C(=O)/C(=C\c2ccco2)C(=O)N(c2ccccc2)C1=S, which inhibition is on record?
Answer: 49%

Question: For CCNC(=O)C(=O)Nc1ccccc1C, which inhibition is on record?
Answer: 5%

Question: With Cc1cc(/C=C2/SC(=S)NC2=O)c(C)n1-c1ccc(Cl)c(Cl)c1 as the molecule, how does the inhibition read?
Answer: 53% (active)

Question: Which inhibition does the source give for COC(=O)C1=C(C)NC2=C(C(=O)CC(c3ccc(OC)cc3)C2)C1c1cccc(OC)c1OC (stereo not given) here?
Answer: 11%

Question: COc1cc([N+](=O)[O-])ccc1NC(=O)c1cc(Cl)ccc1Cl was tested. Which inhibition did it give?
Answer: 22%

Question: Which inhibition does the source give for CC(C)c1ccccc1OCCCN1CCCC1 here?
Answer: 3%

Question: How did the inhibition turn out when O=C(NC(=S)Nc1ccc2oc(-c3cccc(Cl)c3)nc2c1)c1ccc(F)cc1 was run?
Answer: 18%

Question: For Cc1c(Cl)c(=O)oc2cc(OCc3ccc(Cl)cc3)ccc12, which inhibition is on record?
Answer: 3%

Question: With CC1=NN(c2ccc(S(N)(=O)=O)cc2)C(=O)/C1=C\c1ccc(-c2ccc(Cl)c(C(=O)OC(C)C)c2)o1 as the molecule, how does the inhibition read?
Answer: 59% (active)

Question: With Cc1cc(C=O)c(C)n1-c1ccc(Cl)cc1 as the molecule, how does the inhibition read?
Answer: 10%

Question: With CCCCCCOC(=O)C1=C(C)NC(=O)NC1c1ccc(Br)cc1 (stereo not given) as the molecule, how does the inhibition read?
Answer: 53% (active)

Question: Which inhibition does the source give for COc1cc([N+](=O)[O-])ccc1NC(=S)NC(=O)c1ccccc1 here?
Answer: 3%

Question: With Cc1c(-c2ccc(/C=N/N=C3/NC(=O)CS3)o2)ccc([N+](=O)[O-])c1C as the molecule, how does the inhibition read?
Answer: 45%

Question: With CCSc1nnc(NC(=O)c2cnccn2)s1 as the molecule, how does the inhibition read?
Answer: 57% (active)

Question: For CC(C)(C)NCCOc1ccc(Cl)cc1Cl, which inhibition is on record?
Answer: 0%

Question: CCN(CC)C(=O)c1sc(NC(=O)C(C)(C)C)c(C(=O)OC)c1C was tested. Which inhibition did it give?
Answer: 43%

Question: How did the inhibition turn out when Cc1ccc2oc(-c3cccc(NC(=O)/C=C/c4ccco4)c3)nc2c1 was run?
Answer: 6%

Question: COc1cc(/C=C2\C(=O)N(c3ccc(S(N)(=O)=O)cc3)N=C2C)cc(Br)c1OCc1ccccc1 was tested. Which inhibition did it give?
Answer: 16%

Question: For O=CNC(NC(=S)Nc1cc(Cl)ccc1Cl)C(Cl)(Cl)Cl (stereo not given), which inhibition is on record?
Answer: 17%

Question: How did the inhibition turn out when O=C1C(=O)N(c2nc3ccccc3s2)C(c2ccccc2F)/C1=C(/O)c1ccccc1 (stereo not given) was run?
Answer: 8%

Question: With O=C(Cc1ccc(Cl)cc1)Nc1ccc2oc(-c3cccc(Cl)c3)nc2c1 as the molecule, how does the inhibition read?
Answer: 52% (active)
